Screens from PubChem BioAssay.
KB-3-1 tox = KB-3-1 parental cell cytotoxicity; KB-3-1 viability, CellTiter-Glo ATP luminescence, 72 h; Potency, µM (titrated, usually from 46.1 µM), hits mostly cytotoxic; 1.4% of 400,000 active; also: % is scaled to controls: 0 for no effect and ±100 for the full control effect; nearly all actives have a fitted effect of over 60% in size
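Cytotoxicity in the drug-sensitive parental line KB-3-1 was scored as loss of CellTiter-Glo luminescence following 72 h incubation with compound. Values come from curve fitting of normalized concentration-response data.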
ATXN2 expr inh = inhibitors of ATXN2 expression; HEK-293 ATXN2-luciferase reporter, luminescence, 24 h; Potency, µM (top dose mostly 57 µM), for the others: top-dose activity change, negative = inhibition, hits mostly inhibitors; 0.72% of 360,000 active; AID 1745845; also: % is scaled to controls: 0 for no effect and ±100 for the full control effect; nearly all actives have a fitted effect of over 55% in size
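qHTS (up to 57 uM final) was run with 24 h compound exposure of reporter cells at 37 °C. Each well was multiplexed: SteadyGlo luminescence measured ATXN2-luciferase expression after a fluorogenic Gly-Phe-AFC viability readout (25 uM final).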
HepG2 tox = kills HepG2 cells in TGF-b inhibitor counter-screen; HepG2 CAGA-GFP viability, ATP luminescence, 18 h; Potency, µM (series often up to 46.1 µM), for the others: top-dose activity change, negative = cytotoxicity, actives largely listed as cytotoxic; 0.76% of 410,000 active
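CellTiter-Glo luminescence gave cytotoxicity after 18 hours at 37 degrees C. The cells were HepG2 CAGA-GFP in 1% FBS DMEM, stimulated with 500 pg/mL TGF-beta after compound addition. %Activity was normalised to no-cell wells (complete cell-killing) and DMSO (no toxicity), and curves were fitted and classified.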
TGFb SMAD3 inh = TGF-b pathway inhibition. HepG2 CAGA-GFP TGF-b/SMAD3 reporter, GFP fluorescence, 18 h; TGF-beta stimulated, 500 pg/mL final. Potency, µM (top dose mostly 46.1 µM), without a hit: at the highest dose activity, negative = inhibition, most hits filed as inhibitors. 1.2% of 410,000 active. AID 588855; also: % is scaled to controls: 0 for no effect and ±100 for the full control effect; nearly all actives have a fitted effect of over 65% in size
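Inhibition of TGF-beta-driven CAGA-GFP reporter expression in HEPG2 cells is measured by cellular GFP fluorescence after 18 h stimulation with 500 pg/mL recombinant TGF-beta in 1% FBS medium at 37 degrees C.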
KB-V1 MDR tox = KB-V1 MDR subline cytotoxicity; KB-V1 MDR cells viability, CellTiter-Glo, 72 h; Potency, µM (doses to about 46.1 µM), hits mostly cytotoxic; 3.4% of 400,000 active; AID 1347076; also: % is scaled to controls: 0 for no effect and ±100 for the full control effect; nearly all actives have a fitted effect of over 60% in size
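Potencies derive from concentration-effect curves fitted to normalized luminescence (CellTiter-Glo) of KB-V1 cells treated for 72 h at 37 degrees C in phenol-red-free DMEM containing 10% FBS.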
ATXN viability = reduces viability in counter-screen for ATXN expression inhibitors. AID 651635. S2 cells (HEK-293 line with an ATXN2-luciferase reporter) viability, CellTiter-Fluor protease fluorescence, 24 h. Potency, µM (doses to about 56.7 µM), most hits filed as cytotoxic. 0.49% of 400,000 active; also: nearly all actives have a fitted effect of over 40% in size
An asterisk follows results filed as active; i = inactive; u = inconclusive; x = no result shown; [ ] = remark or other dose. A selection: hits, their analogues and other compounds. The true share with any hit is near 5.9%. Calls follow the shape of the dose curve; as a rule, active = well fitted curve in the direction sought with a large enough effect; inconclusive = small, poorly fitted or top-dose-only effect, or another doubt; inactive = no such curve, though single readings can be large; an effect the other way counts as inactive or inconclusive. Potency is read from the fitted curve at half-maximal effect.

SMILES	KB-3-1 tox	ATXN2 expr inh	HepG2 tox	TGFb SMAD3 inh	KB-V1 MDR tox	ATXN viability
COc1ccc(NC(=O)Cc2coc3ccc4ccccc4c23)cc1S(=O)(=O)N1CCOCC1	i	1%	16%	0%	i	i
CCc1cc(-c2[nH]ncc2-c2ccc(OC)cc2)c(O)cc1O	u	u	-28%	-27%	u	i
COc1cc(C2=NOC(C(=O)NC3CCCCC3)C2)cc(OC)c1OC (stereo not given)	i	0%	1%	2%	9.2µM*	i
O=C1CC(c2ccccc2)Sc2ccccc2N1Cc1ccc(F)cc1 (stereo not given)	u	u	-41%	u	u	u
Cc1cc(C)c(S(=O)(=O)NCC(c2ccco2)S(=O)(=O)c2ccccc2)c(C)c1 (stereo not given)	x	x	5%	-2%	x	x
COc1ccc(/C=N/Nc2cc(N3CCCC3)nc(N3CCCC3)n2)cc1	u	14µM*	-70%	u	u	28µM*
Cc1ccc(NS(=O)(=O)c2cc3c(cc2N2CCC2)NC(=O)CC3)cc1C	i	x	x	x	i	x
O=S(=O)(c1ccc(F)cc1)N1CCCC1	i	0%	6%	18%	i	i
Cc1cc(C)n2c(Br)c(CSc3nc4ccccc4o3)nc2n1	i	43%	-1%	14%	21µM*	i
FC(F)(F)c1cccc(NC(=S)NC2CCCC2)c1	18µM*	2%	-56%	u	u	i
O=C(CNc1ccccc1)N/N=C/c1c(O)ccc2ccccc12	16µM*	7.1µM*	-42%	u	i	i
COc1cccc(-c2noc(COc3cccc(C)c3C)n2)c1	i	42%	-19%	-12%	u	i
Cc1ccccc1NS(=O)(=O)c1ccc2[nH]cc(C(=O)NC3CCCCC3)c(=O)c2c1	x	x	-48%	u	x	x
Cc1nc2ccccn2c1C(=O)NNC(=S)Nc1ccc(Cl)cc1	i	-13%	-32%	-16%	u	i
COc1ccc(OC)c(-c2cc(Cl)c3c(c2)CC(CNC(=O)[C@@H]2CCCN2C(C)=O)O3)c1 (stereo not given in full)	x	x	x	x	x	i
COc1ccc(C)cc1-n1nnnc1SCc1cc(=O)n2cc(C)ccc2n1	u	-16%	-10%	-4%	7.3µM*	i
CCOC(=O)C1=C(N)n2c(s/c(=C\c3ccncc3)c2=O)=C(C(=O)OCC)C1c1ccncc1 (stereo not given)	i	-38%[11.3 µM]	-23%	3%	i	i
CC[C@@]1(C(=O)OC)N[C@H](CN(C)C(=O)Nc2ccc(C(F)(F)F)cc2)[C@@H]2C(=O)N(Cc3ccccc3)C(=O)[C@@H]21	i	1%	-2%	-7%	i	i
O=C(C1CC1)N1c2ccccc2Sc2ccccc21	21µM*	-33%	1%	u	u	i
Cc1ccc(CC(=O)Nc2ccccc2-c2ccccc2)cc1C	i	4%	9%	u	21µM*	i
CCN(CC)CCNc1ncnc2c1sc1nc(N3CCOCC3)c3c(c12)CCCC3	15µM*	-5%	-4%	4%	u	i
COCCn1c(SCc2csc(-c3ccccc3)n2)nc2ccccc21	16µM*	-17%	-44%	-13%	8.2µM*	i
COc1ccc(C(OCC(O)CNCCc2ccccc2)c2ccc(OC)cc2)cc1 (stereo not given)	u	u	-76%	u	16µM*	u
N#Cc1sc2nc(N3CCCCC3)c3c(c2c1N)CCCC3	u	-22%	-100%	11µM*	7.3µM*	i
O=C(NNc1nc2ccc(Cl)cc2s1)c1cc(-c2cccs2)nc2ccccc12	u	32µM*	-61%	8.9µM*	u	u
SMILES	KB-3-1 tox	ATXN2 expr inh	HepG2 tox	TGFb SMAD3 inh	KB-V1 MDR tox	ATXN viability
CCOc1ncc(F)c(=O)[nH]1	x	-4%	x	x	x	i
C/C=C(/C)C(=O)OC1c2c(ccc3ccc(=O)oc23)OC(C)(C)C1OC(=O)/C(C)=C\C (stereo not given)	u	u	-29%	11µM*	u	u
O=C(CCl)Nc1cn(-c2ccccc2)nc1-c1ccccc1	u	x	22µM*	u	21µM*	8.9µM*
CC(=Nc1ccccc1)C1=C(O)CCCC1=O	i	-4%	3%	18%	i	i
COCCNc1nnc(SCC(=O)Nc2cc(-c3ccccc3)nn2-c2ccccc2)s1	i	-1%	-24%	u	16µM*	i
C=CCn1c(CNc2ccc(C)cc2)nnc1SCC(=O)N/N=C/c1ccc(O)cc1O	i	20µM*	1%	u	i	i
COc1cc(/C=C2\CC/C(=C\c3cc(OC)c(O)c(OC)c3)C2=O)cc(OC)c1O	16µM*	u	-46%	u	u	x
O=C(CN1C(=O)C2CCCCN2c2ccc(C(=O)N3CCCC3)cc21)NCc1ccccc1F (stereo not given)	i	-8%	-16%	-16%	i	i
COc1cc(Cl)c(C)cc1NC(=O)CSc1nc2c(c(=O)[nH]1)CCC2	i	10%	1%	-8%	i	i
COc1cc(C2Nc3ccc4ncccc4c3C3=C2C(=O)CC(C)(C)C3)cc(OC)c1O (stereo not given)	i	58%	-12%	-40%	i	i
Cc1c(C(=O)Nc2ccccc2)sc2nc(-c3ccccc3)cn12	i	13%	-30%	4%	u	i
Cc1ccc(-c2nc(CS(=O)(=O)CC(=O)NC(C)CCc3ccccc3)c(C)o2)cc1 (stereo not given)	i	x	-61%	11µM*	i	x
COc1ccc(CSc2nnnn2Cc2ccccc2)cc1OC	i	-2%	1%	11%	23µM*	i
CCOC(=O)c1c(C)[nH]c(C)c1S(=O)(=O)NCC(=O)Nc1ccc(C)c(N(C)C)c1	i	11%	-4%	-23%	u	i
CC(=O)c1ccc(-c2ccc3c4c(ccc3c2)OC(CNC(=O)C(C)N2CCOCC2)C4)s1 (stereo not given)	x	x	x	x	x	i
Cc1ccc(C)c(NC(=O)c2nnn(CC(=O)Nc3cccc(C)c3C)c2N)c1	x	x	-12%	-9%	x	x
COc1ccc(CN2CCN(C(=O)c3cccs3)CC2)cc1	i	5%	-32%	-25%	21µM*	i
COc1cccc(N2CCN(c3nc(-c4ccccc4C)cc(=O)[nH]3)CC2)c1	u	0.71µM*	-18%	u	u	i
Clc1ccc(NCc2nc3ccccc3n2CCOc2ccccc2)cc1	i	3%	-27%	u	i	i
CC1=NNC(=O)/C1=C\c1cn(-c2ccccc2)nc1-c1ccc(Cl)cc1	26µM*	13µM*	-94%	3.5µM*	16µM*	x
Cc1ccc(CN2CCC(=O)N(Cc3ccccn3)CC2)c(C)c1	x	x	x	x	x	i
